Inconclusive results are not listed. The source made the active and inactive calls. How the source made its calls, unless noted: active means hit-call score of the fitted dose curve at least 0.9, where 1 is the maximum; inconclusive means response in the unintended direction; inactive means score below 0.9.
What was measured:
[1] = TOX21_p53_BLA_p2_viability: Viability Assessment in the Tox21 HCT-116 p53 Agonism Beta-lactamase Assay, Phase 2 (AID 2283591);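 further: compound exposure lasted 16 h at 37 °C; actives lower the ATP signal meaning cytotoxicity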
How it was run: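 HCT-116 p53-bla cells (4000/well) rested 5 h at 37C, then received compounds in DMSO (217-fold dilution) for 16 h at 37C, 5% CO2. After the CCF4 read, CellTiter-Glo was added; ATP luminescence was read after 30 min at room temperature.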

[2] = target: Cellular tumor antigen p53 (Homo sapiens) (UniProt P04637); test: TOX21_p53_BLA_p2_ratio: Tox21 HCT-116 p53 Agonism Beta-lactamase Assay, Ratio, Phase 2 (AID 2283592)
How it was run: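 HCT-116 cells with p53-responsive beta-lactamase reporter, 4000 cells/well, preincubated 5 h, then compound in DMSO (217-fold dilution) for 16 h at 37C. CCF4-AM substrate 2 h at room temperature; 460/530 nm emission ratio fitted upward versus DMSO.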

[3] = TOX21_p53_BLA_p3_viability: Viability Assessment in the Tox21 HCT-116 p53 Agonism Beta-lactamase Assay, Phase 3 (AID 2283593);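 further: cells exposed to compound for 16 h before reading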
How it was run: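 HCT-116 cells (4000/well) rested 5 h at 37C, then got DMSO compounds by pin tool (217-fold dilution) for 16 h at 37C, 5% CO2. After the bla read, CellTiter-Glo was added and luminescence read at 30 min, room temperature.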

[4] = target: Cellular tumor antigen p53 (Homo sapiens) (UniProt P04637); test: TOX21_p53_BLA_p3_ratio: Tox21 HCT-116 p53 Agonism Beta-lactamase Assay, Ratio, Phase 3 (AID 2283596)
How it was run: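 HCT116 p53-bla cells (4000/well) given compound in DMSO (217-fold dilution) after 5 h, incubated 16 h at 37C. CCF4-AM substrate 2 h at room temperature; 460/530 nm emission ratio, gain fitted against DMSO.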

[5] = TOX21_p53_BLA_p4_viability: Viability Assessment in the Tox21 HCT-116 p53 Agonism Beta-lactamase Assay, Phase 4 (AID 2283597);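 further: hits lower the luminescence signal meaning cytotoxicity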
How it was run: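 HCT-116 p53-bla cells, 4000/well, dosed after 5 h attachment and incubated 16 h at 37 °C, 5% CO2. Viability from CellTiter-Glo ATP luminescence after 30 min at room temperature, taken after the beta-lactamase read; loss of signal indicates cytotoxicity.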

[6] = target: Cellular tumor antigen p53 (Homo sapiens) (UniProt P04637); test: TOX21_p53_BLA_p5_ratio: Tox21 HCT-116 p53 Agonism Beta-lactamase Assay, Ratio, Phase 5 (AID 2283599)
How it was run: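 HCT-116 cells carrying a p53-inducible beta-lactamase reporter were seeded at 4000 cells/well and dosed after 5 h with compound in DMSO (217-fold dilution). After 16 h at 37C, CCF4-AM substrate was added for 2 h, and the 460/530 nm emission ratio was scored as gain-of-signal versus DMSO.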

[7] = TOX21_p53_BLA_p5_viability: Viability Assessment in the Tox21 HCT-116 p53 Agonism Beta-lactamase Assay, Phase 5 (AID 2283600)
How it was run: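 HCT-116 p53 beta-lactamase reporter cells, 4000/well, were exposed to compound (pin transfer, 217-fold dilution) for 16 hours at 37C. Cellular ATP was read by CellTiter-Glo luminescence after 30 min at room temperature.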

[8] = target: Cellular tumor antigen p53 (Homo sapiens) (UniProt P04637); test: TOX21_p53_BLA_p4_ratio: Tox21 HCT-116 p53 Agonism Beta-lactamase Assay, Ratio, Phase 4 (AID 2283601)
How it was run: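 HCT116 cells carrying an inducible beta-lactamase reporter were plated at 4000 cells/well, rested 5 h, then exposed to compounds in DMSO (217-fold dilution) for 16 h at 37C. CCF4-AM substrate was loaded 2 h at room temperature; 460/530 nm emission ratio scored gain-of-signal versus DMSO.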

THRB (gene 7068) [9] = target: THRB (gene 7068) (UniProt P10828); test: TOX21_TRB_BLA_Antagonist_Followup_ratio: Tox21 Thyroid Hormone Receptor beta Antagonism Beta-lactamase (BLA) Follow-Up Assay, Ratio (AID 2283958)
How it was run: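 In this antagonist-mode follow-up, a stably integrated GAL4-TRβ LBD fusion drives a UAS-beta-lactamase reporter in HEK293T cells. Loss of ratio signal relative to DMSO after 18 h treatment indicates activity; parallel CellTiter-Glo flags cytotoxicity.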

[10] = TOX21_TRB_BLA_Antagonist_Followup_viability: Viability Assessment in the Tox21 Thyroid Hormone Receptor beta Antagonism Beta-lactamase (BLA) Follow-Up Assay (AID 2283961)
How it was run: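 HEK293T cells with GAL4-human TRβ LBD and UAS-bla reporter, 3,000 cells/well in 2% charcoal-stripped FBS medium; 11-point concentrations in triplicate, 18 h at 37C. Viability from ATP by CellTiter-Glo luminescence, 30 min RT, same plates.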

THRB (gene 7068) [11] = target: THRB (gene 7068) (UniProt P10828); test: TOX21_TRB_COA_Antagonist_Followup_ratio: Tox21 Thyroid Hormone Receptor beta Antagonism through Coactivator Recruitment Follow-Up Assay, Ratio (AID 2283967)
How it was run: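 Cell-free TR-FRET coactivator recruitment with GST-tagged TRβ LBD (5.0 nM) and fluorescein-labeled SRC-2 peptide (200 nM) detected by terbium anti-GST antibody (2 nM). The 520:495 nm emission ratio was normalized to DMSO (0%) and T3 (100%).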

[12] = TOX21_TR_RXR_BLA_Antagonist_Followup_viability: Viability Assessment in the Tox21 Thyroid Hormone Receptor beta Retinoid X Receptor alpha (RXRa) Antagonism Beta-lactamase (BLA) Follow-Up Assay (AID 2283979)
How it was run: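 RXRa-UAS-bla HEK293T cells seeded 2,500/well in phenol red-free DMEM with 2% charcoal-stripped FBS, attached 5 h, then exposed to compounds at 11 concentrations in triplicate for 16 h at 37C/5% CO2. Viability read by CellTiter-Glo ATP luminescence; bidirectional fit versus DMSO.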

[13] = CCTE_Harrill_HTTr_Viability_MCF7: CCTE's 6-hour Cell Viability Assessment for the High-Throughput Transcriptomics (HTTr) Platform, in MCF-7 cells cultured in DMEM + 10% fetal bovine serum, Harrill Lab (AID 2284010; active means hit-call score of the fitted dose curve at least 0.9, where 1 is the maximum; inactive means score below 0.9)
How it was run: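 Viability measured through PI dye exclusion by high-content imaging at 6 h post-dosing.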

[14] = CCTE_Harrill_HTTr_Apoptosis_MCF7: CCTE's 6-hour Apoptosis Assessment for the High-Throughput Transcriptomics (HTTr) Platform, in MCF-7 cells cultured in DMEM + 10% fetal bovine serum, Harrill Lab (AID 2284011; active means hit-call score of the fitted dose curve at least 0.9, where 1 is the maximum; inactive means score below 0.9)
How it was run: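 MCF-7 cells in DMEM + 10% FBS exposed 6 h to chemicals over an eight-point dilution series. Caspase-3/7 activation imaged by high-content CellEvent Green staining; fitted bidirectionally versus DMSO.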

[15] = CCTE_Harrill_HTTr_CellCount_MCF7: CCTE's Cell Proliferation Assessment for the High-Throughput Transcriptomics (HTTr) Platform, Harrill Lab (AID 2284012);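 further: count of Hoechst-stained nuclei per well by high-content imaging in MCF-7 cells; intended direction is loss of nuclei count meaning fewer cells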
How it was run: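 Nuclei counting (Hoechst, high content imaging) in MCF-7 after a 6 h treatment at eight concentrations. Activity fitted bidirectionally, DMSO as negative control.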

[16] = target: Thyroid hormone receptor alpha (Rattus norvegicus) + Thyroid hormone receptor beta (Rattus norvegicus) (UniProt P18113+P63059); test: TOX21_TR_LUC_GH3_Antagonist_Followup: Tox21 GH3 Thyroid Hormone Receptor Antagonism Luciferase Follow-Up Assay (AID 2283942)
How it was run: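 Rat pituitary GH3 cells with a TRα/TRβ-driven luciferase reporter, 5 h attachment, then 15 concentrations (92 uM to 5nM final) plus 1.0 nM T3 agonist, 24 h at 37C/5% CO2. ONE-Glo luminescence; signal change fitted against DMSO baseline.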

Measured: AC50

Sequence of THRB (gene 7068) (P10828 whole entry, looked up, the tested form may be a part): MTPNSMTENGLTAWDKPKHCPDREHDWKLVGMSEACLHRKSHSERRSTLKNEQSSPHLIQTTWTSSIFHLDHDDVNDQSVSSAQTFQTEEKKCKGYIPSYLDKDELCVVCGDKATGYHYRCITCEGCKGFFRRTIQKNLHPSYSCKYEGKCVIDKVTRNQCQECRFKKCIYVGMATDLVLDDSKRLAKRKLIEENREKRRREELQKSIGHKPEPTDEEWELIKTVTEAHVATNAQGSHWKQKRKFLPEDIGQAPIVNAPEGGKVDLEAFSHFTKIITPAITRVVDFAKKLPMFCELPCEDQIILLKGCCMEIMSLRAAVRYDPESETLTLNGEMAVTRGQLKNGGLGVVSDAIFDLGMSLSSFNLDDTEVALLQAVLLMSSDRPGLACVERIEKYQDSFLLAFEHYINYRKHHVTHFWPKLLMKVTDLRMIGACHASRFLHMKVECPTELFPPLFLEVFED
Sequence of Cellular tumor antigen p53 (Homo sapiens) (P04637 whole entry, looked up): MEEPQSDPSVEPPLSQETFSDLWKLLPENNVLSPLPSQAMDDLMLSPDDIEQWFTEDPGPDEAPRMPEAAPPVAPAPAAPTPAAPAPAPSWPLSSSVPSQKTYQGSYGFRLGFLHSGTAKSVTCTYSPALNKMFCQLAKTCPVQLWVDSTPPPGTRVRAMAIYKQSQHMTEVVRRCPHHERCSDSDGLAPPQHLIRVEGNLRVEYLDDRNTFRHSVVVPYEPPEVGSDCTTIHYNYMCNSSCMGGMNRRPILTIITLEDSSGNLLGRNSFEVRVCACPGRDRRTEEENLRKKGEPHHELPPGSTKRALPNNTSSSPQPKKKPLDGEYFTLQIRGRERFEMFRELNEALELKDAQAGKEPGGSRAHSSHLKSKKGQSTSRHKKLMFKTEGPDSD

CCCC(=O)O[C@]1(C(=O)CCl)[C@@H](C)C[C@H]2[C@@H]3CCC4=CC(=O)C=C[C@]4(C)[C@@]3(F)C(=O)C[C@@]21C
not listed: [13] | [14] | [15] | [16]
inactive: all other assays above

CN(C)CCOC(=O)COc1ccc(Cl)cc1
not listed: [8] | THRB (gene 7068) [9] | [10] | THRB (gene 7068) [11] | [12] | [16]
inactive: all other assays above

CCCCCCNC(=O)n1cc(F)c(=O)[nH]c1=O
inactive: [10] | THRB (gene 7068) [11] | [12]
active: [1] 0.709 µM | [2] 0.77 µM | [3] 1.26 µM | [4] 2.57 µM | [5] 3.62 µM | [6] 2.87 µM | [7] 1.02 µM | [8] 2.24 µM | [16] 12 µM

From PubChem BioAssay (EPA / NIEHS)
